A number with no mark means an inactive call.
System: Vero E6 infected with SARS-CoV-2
Test: inhibition of SARS-CoV-2 cytopathic effect; higher = more antiviral protection, active = above 15
Details: 48 h

Row | Structure (SMILES) | inhibition of SARS-CoV-2 cytopathic effect (1 nM) [%] | inhibition of SARS-CoV-2 cytopathic effect (8.33 nM) [%] | inhibition of SARS-CoV-2 cytopathic effect (100 nM) [%] | inhibition of SARS-CoV-2 cytopathic effect (833.33 nM) [%] | inhibition of SARS-CoV-2 cytopathic effect (10000 nM)
1 | C#C[C@]1(O)CC[C@H]2[C@@H]3CCc4cc(OC5CCCC5)ccc4[C@H]3CC[C@@]21C [quinestrol] | -2.85 | -1.33 | -0.65 | 0.63 | 15.7% (active)
2 | C[C@@H]1C[C@H]2[C@@H]3C[C@H](F)C4=CC(=O)C=C[C@]4(C)[C@@]3(Cl)[C@@H](O)C[C@]2(C)[C@H]1C(=O)COC(=O)C(C)(C)C [clocortolone-pivalate] | 0.49 | 2.86 | -2.33 | 1.18 | -2.12%
3 | CCOC(=O)[C@H](CCc1ccccc1)N[C@@H](C)C(=O)N1C(=O)N(C)C[C@H]1C(=O)O [imidapril] | -1.07 | 0.74 | 0.36 | -0.5 | -1.28%
4 | N#Cc1c(Oc2ccc(F)c(NC(=O)Cc3cccc(C(F)(F)F)c3)c2)ccc2nc(NC(=O)C3CC3)sc12 | 0.58 | 2.74 | 2.56 | 0.34 | -7.91%
5 | CC(=O)Oc1c(C)cc(OCC(O)CNC(C)C)c(C)c1C (stereo not given) [metipranolol] | -0.83 | 0.56 | 0.06 | -1.66 | -3.06%
6 | N=C(N)NCc1cccc(I)c1 [iobenguane] | -1.82 | -0.29 | 1.79 | 2.26 | 6.21%
7 | CCCOc1ccc(Br)cc1-c1cc(-c2ccc(Cl)cc2)[nH]c1-c1ccncc1 | -1.64 | 0.84 | 0.25 | -0.83 | -5.61%
8 | C[C@@H]1CCCN1CCc1cc2cc(-c3ccc(C#N)cc3)ccc2o1 | -2.35 | -2.18 | 1.55 | -0.35 | 4.34%
9 | CNCCn1c(=O)c2cc(OC)c(OC)cc2c2cnc3cc4c(cc3c21)OCO4 | 3.31 | 1.57 | -1.27 | -9.93 | -15.7%
10 | [O-][S+](c1ccccc1)c1ccc2nnnn2n1 (stereo not given) | 2.27 | 2.68 | 0.02 | 1.7 | 14%
11 | NC(=O)NCCC[C@H](N)C(=O)O [L-citrulline] | 0.06 | -1.99 | 1.8 | 2.58 | 1.61%
12 | CN(C)N(C)C(=O)[C@@]1(Cc2ccccc2)CCCN(C(=O)[C@@H](Cc2c[nH]c3ccccc23)NC(=O)C(C)(C)N)C1 [anamorelin] | -0.24 | -1 | 9.14 | -2.12 | -0.05%
13 | O=c1[nH]c2ccc(Cl)cc2c(N[C@@H]2CN3CCC2CC3)c1-c1nc2ccccc2[nH]1 | 0.01 | 0.79 | -0.9 | -5.44 | -15.4%
14 | CC(=O)NS(=O)(=O)c1ccc(N)cc1 [sulfacetamide] | 0.35 | 2.07 | 1.95 | 2.14 | 0.21%
15 | COc1ccc(-c2cc(=O)c3c(OC)c(OC)c(OC)c(OC)c3o2)cc1OC [nobiletin] | -1.63 | -2.18 | -7.44 | -2.1 | -0.29%
16 | CCCC(C)NC(=O)c1ccc(Cl)c(Cl)c1 (stereo not given) | 1.38 | 1.88 | 1.26 | -2.38 | -1.56%
17 | Cn1c(NC[C@@H](N)Cc2ccccc2)nc(-c2ccncc2)c(-c2ccc3ccccc3c2)c1=O | -0.22 | 0.05 | -0.08 | 2.09 | 32.9% (active)
18 | CCCCCC(C)N (stereo not given) [tuaminoheptane] | 1.21 | 1.95 | 0.51 | 3.02 | 1.11%
19 | Cc1ncc(COP(=O)([O-])[O-])c(CN(CCN(CC(=O)O)Cc2c(COP(=O)([O-])O)cnc(C)c2O)CC(=O)O)c1O.[Mn].[Na+].[Na+].[Na+] [Mangafodipir (trisodium)] | -2.31 | -3.12 | -2.65 | -1.43 | -3.61%
20 | CCC(=O)OCC(=O)[C@@]1(OC(=O)CC)[C@@H](C)C[C@H]2[C@@H]3CCC4=CC(=O)C=C[C@]4(C)[C@@]3(F)[C@@H](O)C[C@@]21C | -0.73 | 0.98 | -1.61 | 0.59 | -0.08%
